A selection: hits, their analogues and other compounds. The true share with any hit is near 8%.
MARV entry inh = blocks Marburg virus binding to or entry into cells | Marburg virus pseudotyped entry inhibition, cell reporter | Potency, µM (doses to about 37.8 µM), hits mostly inhibitors | hit rate 1.8% among 300,000 | AID 540276; calls by dose curve; tested in HEK293 cells
SARS PLP yeast = blocks SARS-CoV papain-like protease in a yeast assay | Potency, µM (top dose mostly 32.9 µM), hits mostly activators | hit rate 0.19% among 330,000 | S. cerevisiae expressing SARS-CoV PLpro, growth rescue; calls by dose curve; also: nearly all actives have a fitted effect of over 55% in size
HCMV inh = inhibitors of human cytomegalovirus. hit rate 4.5% among 410,000. HFF cells, HCMV-luciferase reporter, 72 h; hits give low values. activity change, negative = inhibition, % at 57.5 µM; in the data active = activity change below about -60%; inconclusive = no clear call, values can overlap the other calls; inactive = above about -39%
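After 16 h attachment at 37C, HFF cells received test compound and HCMV-luciferase (1 PFU/cell); reporter luminescence read 72 h later, data normalized against buffer-only and known inhibitor Salinomycin.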
LASV entry inh = inhibitors of Lassa virus binding or cell entry. Lassa virus pseudotype entry inhibition, cell reporter. Potency, µM (highest dose often 37.9 µM), usual class: inhibitors. hit rate 1.2% among 300,000. AID 540256; calls by dose curve; tested in HEK293 cells; also: nearly all actives have a fitted effect of over 50% in size
FMDV inh = antivirals against foot and mouth disease virus; FMDV antiviral cell-based qHTS; Potency, µM (doses to about 57.9 µM), hits mostly inhibitors; hit rate 1.2% among 410,000; calls by dose curve; tested in HEK293T cells; also: read-out not given here; nearly all actives have a fitted effect of over 45% in size
HCV inh = blocks hepatitis C virus; AID 651820; hit rate 3.4% among 340,000; Huh7.5.1 HCVcc-Cre infection, luciferase reporter, 44 h; Potency, µM (top dose mostly 41.8 µM), most hits filed as inhibitors; active = well fitted inhibition curve with a large enough effect; inconclusive = small, poorly fitted or top-dose-only effect, or another doubt; inactive = no such curve, though single readings can be large or run the other way
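Infectious HCV cell culture screen: compound-treated cells (1,000/well, pre-plated 4 h) are infected with HCVcc-Cre at roughly 0.5 moi and grown 44 h. Infection is quantified by luciferase signal after 15 min substrate incubation at room temperature.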
A number is an active result.

How did CC(=N\Nc1ccc(Cl)cc1)/C(=N/O)C(=O)Nc1ccccc1 do in these assays?
MARV entry inh: inactive; SARS PLP yeast: inactive; HCMV inh: inactive; LASV entry inh: inactive; FMDV inh: inactive; HCV inh: inactive

Results for CCOC(=O)[C@]12Cc3c(cc(OC)c(OC)c3OC)[C@H]1N(Cc1ccccc1)C(=O)c1cc(OC)ccc12 ?
HCMV inh: -107.2; FMDV inh: 17.8µM

How did CCCCC#C[C@@H]1C=C[C@H](Oc2ccc(C(=O)OC)cc2)[C@@H](COC(=O)OCC)O1 do in these assays?
MARV entry inh: inactive

Results for Cc1cccc2[nH]c3c(N4CC=C(c5ccc(F)cc5)CC4)ncnc3c12 ?
MARV entry inh: 11µM; SARS PLP yeast: inactive; HCMV inh: inconclusive; LASV entry inh: inconclusive; FMDV inh: 40µM; HCV inh: 13µM

Results for COc1ccc(C(O)(CC(C)C)C(CN2CCOCC2)c2ccccc2)cc1 (centres undefined) ?
MARV entry inh: inconclusive; SARS PLP yeast: inactive; HCMV inh: -82.7; LASV entry inh: inactive; FMDV inh: inconclusive; HCV inh: inactive

How did Cc1ccc(S(=O)(=O)N2[C@@H](Cc3ccccc3)CO[C@H]2CC(=O)c2ccc(F)cc2)cc1 do in these assays?
HCMV inh: inactive; FMDV inh: inactive

Results for Cc1ccc(NC(=O)c2sc3ncnc(N4CCN(c5ccccn5)CC4)c3c2C)c(C)c1 ?
SARS PLP yeast: inactive; HCMV inh: inconclusive; FMDV inh: inactive; HCV inh: inconclusive

Results for O=C(Nc1cccc(Br)c1)c1ccc(Cl)c(S(=O)(=O)N2CCOCC2)c1 ?
MARV entry inh: inconclusive; SARS PLP yeast: inactive; HCMV inh: -98; LASV entry inh: inconclusive; HCV inh: 4µM

How did COc1cc(/C=C(/C#N)c2nc(-c3cc4ccccc4oc3=O)cs2)ccc1O do in these assays?
MARV entry inh: inactive; HCMV inh: inactive; LASV entry inh: inconclusive; FMDV inh: inactive

How did CCN(CC)C(=O)CSc1nc2ccc(NC(=O)CSc3nnc(COc4ccccc4C)n3C)cc2s1 do in these assays?
MARV entry inh: inactive; SARS PLP yeast: inactive; HCMV inh: inactive; LASV entry inh: inconclusive; FMDV inh: 22µM; HCV inh: 10µM

Results for COc1ccc(CNC(=O)CSc2ncc3c(n2)-c2ccc(Cl)cc2N(Cc2ccc(F)cc2)S3(=O)=O)cc1OC ?
HCMV inh: inactive; LASV entry inh: inactive; FMDV inh: inconclusive

What do the screens show for `O=C(c1cccc(C(F)(F)F)c1)C1CCCN(C(=O)c2cc(C3CC3)[nH]n2)C1` (centres undefined)?
SARS PLP yeast: inactive; HCMV inh: -67; FMDV inh: inactive; HCV inh: inconclusive

Results for COc1ccc(/C=C/c2nc(S(=O)(=O)c3ccccc3)c(N(C)C)o2)cc1 ?
SARS PLP yeast: inactive; HCMV inh: inactive; FMDV inh: inactive; HCV inh: 22µM

How did CCCNC(=O)[C@H]1[C@H](CO)[C@H]2Cn3c(ccc(-c4ccc(F)cc4)c3=O)[C@@H]1N2C(=O)NC(C)C do in these assays?
HCMV inh: inactive

Results for O=C(OCc1nnc(-c2ccccc2)o1)c1ccc(-n2cnnn2)cc1 ?
MARV entry inh: inactive; SARS PLP yeast: inactive; HCMV inh: inactive; LASV entry inh: inconclusive; FMDV inh: inactive; HCV inh: inactive

Results for CCOc1ccc(-n2c(-c3cccs3)nc3ccccc3c2=O)cc1 ?
MARV entry inh: inconclusive; SARS PLP yeast: inactive; HCMV inh: -66; LASV entry inh: inactive; FMDV inh: inconclusive; HCV inh: inconclusive

Results for CCOC(=O)C1(CCOc2ccccc2)CCN(Cc2nccn2CC)CC1 ?
MARV entry inh: inconclusive; SARS PLP yeast: inactive; HCMV inh: inactive; LASV entry inh: inactive; FMDV inh: inactive; HCV inh: inconclusive

What do the screens show for `CN(Cc1ccccc1)C(=O)c1ccc(NC(=O)C2CCCN(C(=O)OC(C)(C)C)C2)cc1` (centres undefined)?
SARS PLP yeast: inactive; HCMV inh: inactive; FMDV inh: inconclusive; HCV inh: 6.3µM

Results for CCOC(=O)c1ccc2nc(Nc3nc4ccc(F)cc4s3)sc2c1 ?
MARV entry inh: inconclusive; SARS PLP yeast: inactive; HCMV inh: -91.0; LASV entry inh: inactive; FMDV inh: inconclusive; HCV inh: inactive

What do the screens show for `Oc1ccccc1N1CCN(c2ncnc3scc(-c4ccc(F)cc4)c23)CC1`?
MARV entry inh: inconclusive; HCMV inh: -81; LASV entry inh: inconclusive; FMDV inh: inactive; HCV inh: 11µM

Results for Cc1nn(-c2ccccc2)c(C)c1NC(=O)COc1ccc([N+](=O)[O-])cc1 ?
MARV entry inh: inconclusive; SARS PLP yeast: inactive; HCMV inh: inactive; LASV entry inh: inactive; FMDV inh: inconclusive; HCV inh: inactive

What do the screens show for `COc1cccc(CNC(=O)c2cc(C3CC3)nc3c2cnn3C(C)C)c1`?
SARS PLP yeast: inactive; HCMV inh: inactive; FMDV inh: inactive; HCV inh: inconclusive

Results for O=[N+]([O-])c1cc([N+](=O)[O-])c2cccnc2c1Oc1ccccc1O ?
MARV entry inh: inconclusive; SARS PLP yeast: inactive; HCMV inh: inactive; LASV entry inh: inconclusive; FMDV inh: 16µM; HCV inh: inconclusive

How did Cc1cccc(NS(=O)(=O)c2ccc3c(c2)OCC(C(=O)N2CCCC2)O3)c1C (centres undefined) do in these assays?
HCMV inh: inactive; LASV entry inh: inactive; FMDV inh: inactive

What do the screens show for `CCOc1ncccc1C(=O)OCC(=O)Nc1ccc(C)c(S(=O)(=O)N2CCOCC2)c1`?
MARV entry inh: inactive; SARS PLP yeast: inactive; HCMV inh: inactive; LASV entry inh: inactive; FMDV inh: inactive; HCV inh: 2.82µM

Results for CCC1CCCCN1S(=O)(=O)c1ccc(C(=O)N(CCCN(C)C)c2nc3cc4c(cc3s2)OCO4)cc1 (centres undefined) ?
MARV entry inh: inconclusive; SARS PLP yeast: inconclusive; HCMV inh: inactive; LASV entry inh: inconclusive; FMDV inh: inactive; HCV inh: 13µM

What do the screens show for `COCC(C)NC(=O)CCS(=O)(=O)c1nc(-c2ccc(OC)cc2)cc(C(F)(F)F)n1` (centres undefined)?
MARV entry inh: inconclusive; SARS PLP yeast: inactive; HCMV inh: -104.0; LASV entry inh: inconclusive; FMDV inh: 31.6µM; HCV inh: inconclusive

What do the screens show for `Cc1nn(-c2nc(-c3ccc(F)cc3)cc(C(F)(F)F)n2)c(C)c1Br`?
MARV entry inh: inactive; HCMV inh: inactive; LASV entry inh: inactive; FMDV inh: inconclusive

How did O=C(c1ccccc1CCc1ccccc1)N1CCOCC1 do in these assays?
MARV entry inh: inactive; SARS PLP yeast: inactive; HCMV inh: -104; LASV entry inh: inactive; FMDV inh: inactive; HCV inh: inactive

Results for COc1cnc(-c2ccccn2)nc1Sc1ccc(F)cc1 ?
MARV entry inh: inconclusive; SARS PLP yeast: inactive; HCMV inh: inconclusive; LASV entry inh: inconclusive; FMDV inh: inactive; HCV inh: 0.56µM

What do the screens show for `c1ccc(Cn2ncc3c(N4CCN(c5ccccc5)CC4)ncnc32)cc1`?
HCMV inh: inconclusive; FMDV inh: 22µM

What do the screens show for `Cc1ccc(OCCCC(=O)Nc2ccc(Cl)c(S(=O)(=O)N3CCOCC3)c2)cc1`?
SARS PLP yeast: inactive; HCMV inh: inactive; FMDV inh: inconclusive; HCV inh: 7.1µM

What do the screens show for `Cc1ccc(C2N3CC4(C)CN2CC(c2ccccc2)(C3)C4=O)cc1` (centres undefined)?
MARV entry inh: inactive; HCMV inh: inactive; LASV entry inh: inactive; FMDV inh: inactive

Compound activity: PubChem, National Center for Advancing Translational Sciences (NCATS)
